Compound activity as filed in PubChem.
Sampled rows, rich in hits. Any-hit rate of the full collection: about 2.3%.
LGR2 antag: Drosophila LGR2 receptor signaling inhibition. HEK293 LGR2, CRE-luciferase, bursicon-stimulated, 4 h. inhibition, % at 9.99 µM. actives 0.35% (n = 380,000). AID 720647;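 active = drop in luminescence signal, shown as inhibition above about 50% in the replicate tests, limit read from the data, passing the limit was not always enough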;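 also: agonist challenge used bursicon conditioned medium at about half maximal strength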
HIF-2a inh: HIF-2a inhibition; inhibition, % at 18.8 µM; actives 0.72% (n = 360,000); AID 624352; 786-0 RCC cells HIF-2a reporter, luciferase luminescence, overnight;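 active = inhibition of the luminescence signal of 40% or more relative to plate controls, in a single-dose primary screen at 18.75 µM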
KKLEB cytotox: reduces viability of KKLEB cystic fibrosis airway cells; KKLEB CF airway cells viability, ATPlite luminescence, overnight; active compounds read low; cells stimulated with P. aeruginosa culture filtrate; activity change (cytotoxicity), % at 5 µM; actives 0.36% (n = 360,000);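 active = corrected activity change at or below -50% at 5 µM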
iPSC survival up: increases survival of single human iPS cells; actives 0.044% (n = 360,000); survival enhancement, % at 20 µM; hiPSC single-cell survival, ATPlite luminescence; 100% = ROCK inhibitor wells, 0% = DMSO; in the data active = survival enhancement above about 18%;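 also: cells exposed to compounds for 16 hours before the ATP read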
CF NFkB inh: blocks PAF-induced NF-kB reporter in cystic fibrosis cells. KKLEB NF-kB-GFP reporter, GFP fluorescence overnight. inhibition, % at 5 µM. actives 0.86% (n = 360,000);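 active = at least 50% inhibition at 5 µM, scaled per plate between neutral and stimulator controls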;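 also: PAF is a Pseudomonas aeruginosa culture filtrate used as stimulus; plate controls were PAF-stimulated DMSO wells for no effect and unstimulated DMSO wells for full effect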
TWEAK-Fn14 inh: TWEAK-Fn14 signaling inhibition; TWEAK-stimulated Fn14 reporter cells, luciferase luminescence, 8 h; inhibition, % at 10 µM; actives 2% (n = 360,000); AID 1159606; in the data active = inhibition above about 50%
Mdm2 MdmX conf: Mdm2/MdmX (human) interaction inhibition, confirmed; actives 99% (n = 740); AID 504601; inhibition, % at 8 µM; SaOS-2 split-luciferase Mdm2/MdmX complementation, luminescence; shares compounds with HIF-2a inh;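 active = mean inhibition of the luminescence signal across two replicates at or above 26 percent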
HIF-2a inh conf: HIF-2a inhibition, single concentration confirmation; shares compounds with HIF-2a inh; 786-0 RCC cells, HIF-2a luciferase reporter luminescence, overnight; inhibition, % at 18.8 µM; actives 56% (n = 1,800);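 active = mean inhibition across four replicates of at least 40 percent at the single tested concentration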
HIF-1a cs: counter-screen for HIF-2a inhibitors: HIF-1a inhibition in MiaPaCa-2 cells; actives 72% (n = 1,800); inhibition, % at 18.8 µM; AID 651589; shares compounds with HIF-2a inh; MiaPaCa-2 HIF-1a luciferase reporter, desferoxamine, overnight;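 active = mean inhibition of the reporter signal across four replicates at the single tested dose of 50% or more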
Active calls of the source: *; ? = inconclusive; / = no result given.

SMILES	LGR2 antag	HIF-2a inh	KKLEB cytotox	iPSC survival up	CF NFkB inh	TWEAK-Fn14 inh	HIF-2a inh conf	HIF-1a cs	others
CCC1C(=O)C(C)(C)C(=O)OC1c1ccc([N+](=O)[O-])cc1 (stereo not drawn)	-9	15	4	-1	-16	1	/	/
CCOc1ccc(S(=O)(=O)N(C)CC(=O)NCc2ccco2)cc1	7	9	17	-1	2	-31	/	/
CC(=O)n1cc(N(C(=O)CCl)c2ccccc2)c2ccccc21	12	84*	-95*	-1	90*	66*	95*	106*	Mdm2 MdmX conf=103*
C[C@@H]1CN([C@@H](C)CO)C(=O)c2cc(NS(=O)(=O)c3cn(C)cn3)ccc2O[C@H]1CN(C)S(=O)(=O)c1cn(C)cn1	-5	/	/	/	/	/	/	/
O=C(C[C@@H]1CC[C@H]2[C@@H](COC[C@H](O)CN2Cc2nccs2)O1)NCc1ccc(Cl)cc1	4	/	/	/	/	/	/	/
CC(=O)Nc1ccc(OS(=O)(=O)c2ccc(C)cc2C)cc1	-16	80*	-16	-1	0	-20	88*	34
CCCNC(=O)N(C)C[C@@H]1Oc2cc(-c3ccc(C)cc3)ccc2S(=O)(=O)N([C@H](C)CO)C[C@H]1C	-4	/	/	/	/	/	/	/
COC(=O)Cc1[nH]n(-c2nc3ccccc3s2)c(=O)c1C(C)=Nc1ccc(Cl)cc1	-5	85*	-15	0	11	17	93*	102*
Cc1c(Nc2cc(Cl)c3nonc3c2[N+](=O)[O-])c(=O)n(-c2ccccc2)n1C	103*	98*	-56*	33*	94*	50*	99*	105*	Mdm2 MdmX conf=103*
Cc1ccc(F)c([C@H]2[C@H]3C=CC[C@@H](C)[C@@H]3C(=O)N2Cc2ccccc2)c1	15	42*	-13	-1	47	14	31	21
CC(=O)Nc1ccc(OS(=O)(=O)c2ccccc2C)cc1	-10	-34	3	1	-6	11	/	/
COc1ccccc1Oc1cc(C#N)c(C#N)cc1-n1nnc2ccccc21	15	46*	-4	3	7	8	20	54*
COc1ccc2c3c([nH]c2c1)[C@@H](CO)N(C(=O)NC(C)C)CC31CCN(Cc2ccccc2)CC1	-3	/	/	/	/	/	/	/
CCc1[nH]nc2c1C(c1ccc(Br)s1)C(C#N)=C(N)O2 (stereo not drawn)	/	41*	-1	0	8	34	9	12
CSc1ccc(-c2nc(CSCC(=O)N3CCOCC3)c(C)o2)cc1	-6	-96	14	-2	-18	8	/	/
Nc1[nH]n(-c2ccccc2)c(=O)c1N=Nc1ccc2c(c1)OCO2	-90	-367	9	-1	-28	-5	/	/
Cc1cc(C)c2sc(N(CCCN(C)C)C(=O)c3ccc(S(=O)(=O)N4CCc5ccccc5C4)cc3)nc2c1	/	63*	-78*	0	48	-261	57*	100*
NC(=O)C(C(=O)/C=C/c1ccc(Cl)cc1)=C1SCCS1	25	-2	4	-1	34	51*	/	/	Mdm2 MdmX conf=102*
CC[C@@H](C)[C@H](CN[C@H](CNC)C(C)C)NC[C@@H](C)c1ccc(CC(C)C)cc1	-6	-1	-10	-3	3	-43	/	/	Mdm2 MdmX conf=103*
CC(=O)N1CCCC(c2cc(C(=O)Nc3ccccc3)no2)C1 (stereo not drawn)	88*	72*	-8	-4	-26	101*	82*	60*
C[C@@H]1CN([C@H](C)CO)C(=O)c2cc(NS(=O)(=O)c3ccc(Cl)cc3)ccc2O[C@@H](C)CCCCO[C@@H]1CN(C)C(=O)NC1CCCCC1	5	/	/	/	/	/	/	/
C[C@@H]1CN([C@@H](C)CO)C(=O)c2cc(NC(=O)Nc3ccc4c(c3)OCO4)ccc2O[C@H]1CN(C)Cc1ccc(Cl)c(Cl)c1	1	/	/	/	/	/	/	/
Cc1csc(NC(=O)c2cccn2C)n1	-34	-287	-8	-1	-5	21	/	/
COCCN(CC(=O)NC1CCCCC1)C(=O)/C=C/C(=O)c1ccc(OC)cc1O	?	92*	5	0	26	74*	99*	103*
Cc1ccc(-n2nc3c(N4CCC(C(=O)NCCc5ccccc5C)CC4)nnc(C)c3c2C)cc1	/	49*	0	0	19	-28	-5	46
